Results published in PubChem BioAssay AID647 (Vanderbilt High Throughput Screening Facility, 2007).
About 1,400 (64%) of roughly 2,200 compounds were called active.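 The calls were made as follows: active = luminescence in either replicate above plate mean of wells with a partly effective reference agonist dose plus 3 SD; inactive = the rest.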 So high a share suggests a set chosen from earlier hits. This excerpt belongs to a sample that is enriched for actives.

Assay: effects on beta-adrenoceptor cAMP reporter signal – cell-based, secondary assay 2, luminescence, counter-screen for D1 allosteric modulator project, confirmation (AID 647);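 also: isoproterenol raises cAMP through native beta-adrenoceptor Gs so signal bypasses D1; raw luminescence counts from the Envision reader with one value per duplicate well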
Details: HEK293 D1 CRE-luciferase, isoproterenol EC30 counter-screen; at 10 µM; stronger effect = higher value

Structure (SMILES)	luminescence
CCC(=NCc1ccco1)c1c(O)n(Cc2ccccc2)c(=O)[nH]c1=O	3640 (active)
